Measurements taken from the supplement of paper PMC10849652.
About 7,900 targets were measured; listed, in parts, are those with a hit and a random draw of the rest. About 0.6% of all pairs of compound and target were hits. Unmarked numbers belong to inactive results.

How the values were obtained:
Assay in all cases: log2 fold change, soluble protein after heating vs DMSO (PISA); higher = thermal stabilisation; K562 cells, 10 uM, 30 min; active = over 0.2 and 3.5 SD of the protein, either way, in both replicates (recomputed)
[1] = compound: CC[C@@H]1C(=O)N(C)c2cnc(Nc3ccc(C(=O)NC4CCN(C)CC4)cc3OC)nc2N1C1CCCC1
Summary of the method: (§1)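 Soluble protein was quantified by TMTpro 16plex LC-MS/MS after channel sums were equalised. It was obtained as the supernatant after 21,000xg for 90 min from pooled aliquots of K562 cells (2×10^6 cells/mL, 10 μM compound, 30 min) heated for 3 min across 48°C-58°C and extracted in PBS with 0.5% NP-40 at 4°C. Thermal stability values are relative to control samples and come from duplicates. They are given as log2 fold changes.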

volasertib = compound: CC[C@@H]1C(=O)N(C)c2cnc(Nc3ccc(C(=O)N[C@H]4CC[C@H](N5CCN(CC6CC6)CC5)CC4)cc3OC)nc2N1C(C)C [volasertib]
Summary of the method: as §1

[2] = compound: CC[C@H](C)N1C=C(C2=C(C=C(C=C21)C3=CN=C(C=C3)N4CCNCC4)C(=O)NCC5=C(C=C(NC5=O)C)C)C
Summary of the method: as §1

epoxomicin = compound: CC[C@H](C)[C@@H](C(=O)N[C@@H]([C@@H](C)O)C(=O)N[C@@H](CC(C)C)C(=O)[C@]1(CO1)C)NC(=O)[C@H]([C@@H](C)CC)N(C)C(=O)C [epoxomicin]
Summary of the method: as §1

[3] = compound: CCn1c(C(=O)N(C2CC2)C2CC2)cc2c3c(ncn3C)c(Nc3cc(C)n(C)n3)nc21
Summary of the method: as §1

[4] = compound: CCn1cc(-c2ccnc3[nH]c(-c4cccc(CN(C)C)c4)cc23)c(-c2ccc(NC(=O)N(C)C)cc2)n1
Summary of the method: as §1

[5] = compound: CN(C)CC(=O)Nc1ccc2[nH]c(=O)c3ccccc3c2c1
Summary of the method: as §1

rosiglitazone = compound: CN(CCOC1=CC=C(C=C1)C[C@H]2C(=O)NC(=O)S2)C3=CC=CC=N3 (racemic) [rosiglitazone]
Summary of the method: as §1

[6] = compound: CN1C2=C(C3=C1C(=O)N(N=C3)CC4=CC(=CC=C4)N)SC(=C2)S(=O)C
Summary of the method: as §1

[7] = compound: CN1CCC(CNc2ccc3ncc(-c4cccc(OC(F)(F)F)c4)n3n2)CC1
Summary of the method: as §1

UniProt P31943, sequence (P31943 whole entry, looked up): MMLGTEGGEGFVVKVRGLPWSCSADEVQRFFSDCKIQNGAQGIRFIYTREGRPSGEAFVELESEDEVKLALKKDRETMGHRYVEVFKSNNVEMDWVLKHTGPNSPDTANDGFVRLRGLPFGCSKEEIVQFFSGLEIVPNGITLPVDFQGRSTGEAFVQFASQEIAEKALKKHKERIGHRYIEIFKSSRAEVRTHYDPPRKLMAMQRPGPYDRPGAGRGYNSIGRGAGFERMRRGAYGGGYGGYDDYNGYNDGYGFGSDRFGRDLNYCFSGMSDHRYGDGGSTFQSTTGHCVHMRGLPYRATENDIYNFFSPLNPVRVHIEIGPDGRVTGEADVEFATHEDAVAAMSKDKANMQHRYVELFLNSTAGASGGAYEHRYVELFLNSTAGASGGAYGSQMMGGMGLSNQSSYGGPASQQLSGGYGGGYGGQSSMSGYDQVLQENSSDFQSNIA
UniProt Q6Y7W6, sequence (Q6Y7W6 whole entry, looked up): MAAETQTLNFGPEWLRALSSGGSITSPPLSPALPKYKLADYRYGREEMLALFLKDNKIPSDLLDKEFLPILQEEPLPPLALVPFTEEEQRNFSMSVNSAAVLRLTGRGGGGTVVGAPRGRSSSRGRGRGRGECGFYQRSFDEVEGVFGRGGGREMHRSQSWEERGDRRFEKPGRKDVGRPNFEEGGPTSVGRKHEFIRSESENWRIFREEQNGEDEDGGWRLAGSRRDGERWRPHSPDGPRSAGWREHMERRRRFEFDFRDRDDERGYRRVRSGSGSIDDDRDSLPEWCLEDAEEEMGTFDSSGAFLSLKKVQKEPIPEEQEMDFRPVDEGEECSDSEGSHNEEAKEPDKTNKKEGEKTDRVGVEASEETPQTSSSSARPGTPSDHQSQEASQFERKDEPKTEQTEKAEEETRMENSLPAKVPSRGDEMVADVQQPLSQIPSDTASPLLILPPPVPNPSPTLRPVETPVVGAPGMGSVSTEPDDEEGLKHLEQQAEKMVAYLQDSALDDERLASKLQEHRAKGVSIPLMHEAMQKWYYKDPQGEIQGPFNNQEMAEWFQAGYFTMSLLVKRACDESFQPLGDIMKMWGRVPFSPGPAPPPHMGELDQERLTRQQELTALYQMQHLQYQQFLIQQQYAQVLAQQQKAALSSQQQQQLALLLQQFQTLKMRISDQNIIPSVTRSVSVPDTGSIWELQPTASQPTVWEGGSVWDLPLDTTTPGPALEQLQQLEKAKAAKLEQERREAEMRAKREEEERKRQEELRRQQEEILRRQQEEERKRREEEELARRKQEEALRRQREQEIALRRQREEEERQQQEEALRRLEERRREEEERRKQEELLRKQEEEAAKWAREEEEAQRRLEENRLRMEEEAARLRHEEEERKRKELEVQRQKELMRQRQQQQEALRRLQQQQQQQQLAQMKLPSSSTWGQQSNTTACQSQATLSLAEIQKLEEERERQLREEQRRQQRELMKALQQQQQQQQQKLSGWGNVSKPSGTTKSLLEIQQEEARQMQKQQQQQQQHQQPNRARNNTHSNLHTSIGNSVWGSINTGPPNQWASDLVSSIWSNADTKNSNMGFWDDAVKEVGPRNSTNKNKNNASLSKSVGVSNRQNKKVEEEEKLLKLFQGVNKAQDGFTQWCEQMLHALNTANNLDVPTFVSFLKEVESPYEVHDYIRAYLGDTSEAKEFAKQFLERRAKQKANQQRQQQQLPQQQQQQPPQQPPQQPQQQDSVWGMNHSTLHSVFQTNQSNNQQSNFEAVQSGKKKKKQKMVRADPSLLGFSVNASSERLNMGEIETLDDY
UniProt P49840, sequence (P49840 whole entry, looked up): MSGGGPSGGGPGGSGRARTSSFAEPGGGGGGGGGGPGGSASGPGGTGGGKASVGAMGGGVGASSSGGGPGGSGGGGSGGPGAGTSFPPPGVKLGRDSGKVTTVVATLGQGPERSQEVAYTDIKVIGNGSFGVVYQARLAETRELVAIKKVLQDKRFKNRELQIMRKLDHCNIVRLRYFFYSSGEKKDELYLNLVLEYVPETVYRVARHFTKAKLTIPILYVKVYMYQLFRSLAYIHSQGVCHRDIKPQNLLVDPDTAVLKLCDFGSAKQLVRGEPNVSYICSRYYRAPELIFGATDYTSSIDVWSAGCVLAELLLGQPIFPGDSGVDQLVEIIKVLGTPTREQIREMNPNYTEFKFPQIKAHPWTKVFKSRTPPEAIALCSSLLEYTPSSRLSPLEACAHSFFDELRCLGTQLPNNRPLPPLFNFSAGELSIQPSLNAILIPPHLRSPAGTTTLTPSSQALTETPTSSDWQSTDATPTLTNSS
UniProt O14929, sequence (O14929 whole entry, looked up): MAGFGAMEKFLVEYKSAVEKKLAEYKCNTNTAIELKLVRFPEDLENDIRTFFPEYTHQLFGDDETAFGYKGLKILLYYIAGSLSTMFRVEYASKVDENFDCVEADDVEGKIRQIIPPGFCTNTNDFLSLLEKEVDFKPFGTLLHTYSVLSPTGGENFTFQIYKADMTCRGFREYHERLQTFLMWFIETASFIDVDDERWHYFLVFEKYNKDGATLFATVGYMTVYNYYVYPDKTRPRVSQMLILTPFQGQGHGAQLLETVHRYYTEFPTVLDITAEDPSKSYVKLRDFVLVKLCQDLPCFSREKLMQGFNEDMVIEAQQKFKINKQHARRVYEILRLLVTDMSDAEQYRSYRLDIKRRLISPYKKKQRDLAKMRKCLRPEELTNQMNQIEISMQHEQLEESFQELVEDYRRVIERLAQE
UniProt P15586, sequence (P15586 whole entry, looked up): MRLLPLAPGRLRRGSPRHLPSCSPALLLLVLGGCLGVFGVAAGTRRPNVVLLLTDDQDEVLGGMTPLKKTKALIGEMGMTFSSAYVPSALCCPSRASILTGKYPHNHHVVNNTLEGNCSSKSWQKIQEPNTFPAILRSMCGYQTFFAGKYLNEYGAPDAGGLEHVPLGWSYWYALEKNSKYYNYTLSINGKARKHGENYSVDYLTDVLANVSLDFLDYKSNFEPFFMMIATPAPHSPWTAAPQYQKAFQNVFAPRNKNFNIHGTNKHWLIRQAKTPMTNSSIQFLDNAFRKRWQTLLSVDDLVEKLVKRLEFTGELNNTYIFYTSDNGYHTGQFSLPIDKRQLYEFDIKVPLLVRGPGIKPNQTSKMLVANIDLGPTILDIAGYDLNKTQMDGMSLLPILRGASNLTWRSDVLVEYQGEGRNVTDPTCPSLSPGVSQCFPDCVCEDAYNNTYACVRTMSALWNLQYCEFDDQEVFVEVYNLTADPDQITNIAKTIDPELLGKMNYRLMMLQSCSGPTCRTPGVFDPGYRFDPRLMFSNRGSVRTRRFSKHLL
UniProt P13807, sequence (P13807 whole entry, looked up): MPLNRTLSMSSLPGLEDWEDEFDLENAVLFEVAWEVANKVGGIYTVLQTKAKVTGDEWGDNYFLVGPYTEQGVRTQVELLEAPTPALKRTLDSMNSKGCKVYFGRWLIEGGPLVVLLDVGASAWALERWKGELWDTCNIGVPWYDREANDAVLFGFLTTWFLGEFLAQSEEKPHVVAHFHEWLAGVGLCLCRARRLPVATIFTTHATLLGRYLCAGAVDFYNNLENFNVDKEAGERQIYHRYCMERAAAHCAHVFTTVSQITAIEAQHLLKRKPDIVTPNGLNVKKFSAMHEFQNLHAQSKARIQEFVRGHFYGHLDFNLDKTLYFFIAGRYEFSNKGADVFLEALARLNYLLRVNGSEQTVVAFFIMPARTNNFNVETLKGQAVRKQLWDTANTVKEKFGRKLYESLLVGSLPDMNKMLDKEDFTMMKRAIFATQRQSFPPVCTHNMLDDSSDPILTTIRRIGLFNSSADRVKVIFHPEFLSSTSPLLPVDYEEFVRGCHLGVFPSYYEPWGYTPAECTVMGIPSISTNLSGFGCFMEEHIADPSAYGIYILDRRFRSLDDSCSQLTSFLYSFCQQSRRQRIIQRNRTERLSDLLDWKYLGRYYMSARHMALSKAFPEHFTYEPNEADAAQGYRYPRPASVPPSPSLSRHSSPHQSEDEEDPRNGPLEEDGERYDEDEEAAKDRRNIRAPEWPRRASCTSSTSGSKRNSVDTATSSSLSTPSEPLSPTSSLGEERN
UniProt P52789, sequence (P52789 whole entry, looked up): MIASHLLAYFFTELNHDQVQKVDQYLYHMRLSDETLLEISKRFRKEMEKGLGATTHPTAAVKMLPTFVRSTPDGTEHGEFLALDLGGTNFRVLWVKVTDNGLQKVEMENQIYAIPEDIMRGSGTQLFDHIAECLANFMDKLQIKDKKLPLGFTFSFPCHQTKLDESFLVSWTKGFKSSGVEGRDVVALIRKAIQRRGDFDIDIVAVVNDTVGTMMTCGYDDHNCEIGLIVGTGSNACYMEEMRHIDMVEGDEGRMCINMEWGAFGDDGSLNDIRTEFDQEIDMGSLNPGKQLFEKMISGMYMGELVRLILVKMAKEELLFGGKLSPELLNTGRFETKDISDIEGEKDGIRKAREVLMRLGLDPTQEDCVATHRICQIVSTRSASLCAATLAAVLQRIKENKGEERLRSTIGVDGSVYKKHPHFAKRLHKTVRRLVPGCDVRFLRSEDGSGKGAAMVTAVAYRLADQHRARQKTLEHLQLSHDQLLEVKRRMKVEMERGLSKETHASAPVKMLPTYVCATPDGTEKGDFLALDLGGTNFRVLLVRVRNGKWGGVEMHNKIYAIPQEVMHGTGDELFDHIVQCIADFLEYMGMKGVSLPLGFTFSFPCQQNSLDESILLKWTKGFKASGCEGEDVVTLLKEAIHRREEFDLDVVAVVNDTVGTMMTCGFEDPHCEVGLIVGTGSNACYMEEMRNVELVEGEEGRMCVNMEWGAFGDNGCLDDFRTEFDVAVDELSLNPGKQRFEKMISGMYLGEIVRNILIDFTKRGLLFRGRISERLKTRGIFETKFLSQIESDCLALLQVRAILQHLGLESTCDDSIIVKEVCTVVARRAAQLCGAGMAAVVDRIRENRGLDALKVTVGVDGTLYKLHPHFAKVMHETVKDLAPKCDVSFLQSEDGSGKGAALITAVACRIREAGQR
UniProt P0CL80, sequence (P0CL80 whole entry, looked up): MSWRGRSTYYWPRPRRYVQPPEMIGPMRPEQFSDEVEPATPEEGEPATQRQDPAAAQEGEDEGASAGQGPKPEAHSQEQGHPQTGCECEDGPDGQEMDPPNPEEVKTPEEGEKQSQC

In the case of GNAS (UniProt Q5JWF2), the log2 fold change [1] is reported as 0.125, the log2 fold change (volasertib) is reported as 0.164 and the log2 fold change [2] is reported as 0.032. For the same target, the log2 fold change (epoxomicin) was 0.011, the log2 fold change [3] was 0.016 and the log2 fold change [4] was 0. For the same target, the log2 fold change [5] was -0.02, the log2 fold change (rosiglitazone) was 0.006 and the log2 fold change [6] was -0.03. The log2 fold change [7] was 0.057.
In the case of GIGYF2 (UniProt Q6Y7W6), the log2 fold change [1] is reported as -0.093, the log2 fold change (volasertib) is reported as -0.52 (active) and the log2 fold change [2] is reported as 0.02. For the same target, the log2 fold change (epoxomicin) was 0, the log2 fold change [3] was -0.046 and the log2 fold change [4] was -0.039. For the same target, the log2 fold change [5] was 0.032, the log2 fold change (rosiglitazone) was 0.069 and the log2 fold change [6] was 0.021. The log2 fold change [7] was -0.221 (active).
GYS1 (UniProt P13807) was tested, and the log2 fold change [1] was 0.229, the log2 fold change (volasertib) was 0.224 and the log2 fold change [2] was 0.059. It also gave a log2 fold change (epoxomicin) of -0.034, a log2 fold change [3] of 0.069 and a log2 fold change [4] of 0.139. The log2 fold change [5] was 0.029, the log2 fold change (rosiglitazone) was -0.1 and the log2 fold change [6] was 0.364. The log2 fold change [7] was 0.123.
For HNRNPH1 (UniProt P31943), the log2 fold change [1] was -0.124, the log2 fold change (volasertib) was -0.583 (active) and the log2 fold change [2] was 0.1. It also gave a log2 fold change (epoxomicin) of 0.018, a log2 fold change [3] of -0.192 and a log2 fold change [4] of -0.025. The log2 fold change [5] was 0.072, the log2 fold change (rosiglitazone) was 0.025 and the log2 fold change [6] was 0.083. It also gave a log2 fold change [7] of -0.247.
In the case of FNTB (UniProt P49356), the log2 fold change [1] is reported as 0.948 (active), the log2 fold change (volasertib) is reported as 0.707 (active) and the log2 fold change [2] is reported as 0.01. The log2 fold change (epoxomicin) was 0.044, the log2 fold change [3] was -0.006 and the log2 fold change [4] was -0.212. For the same target, the log2 fold change [5] was 0.02, the log2 fold change (rosiglitazone) was 0.062 and the log2 fold change [6] was -0.055. For the same target, the log2 fold change [7] was -0.088.
GLB1 (UniProt P16278) was tested, and the log2 fold change [1] was -0.707 (active), the log2 fold change (volasertib) was -1.11 (active) and the log2 fold change [2] was 0.007. It also gave a log2 fold change (epoxomicin) of -0.01, a log2 fold change [3] of 0.038 and a log2 fold change [4] of 0.057. For the same target, the log2 fold change [5] was 0.002, the log2 fold change (rosiglitazone) was -0.023 and the log2 fold change [6] was 0.037. The log2 fold change [7] was -0.751 (active).
With HAT1 (UniProt O14929) the log2 fold change [1] was -0.185, the log2 fold change (volasertib) was -0.313 (active) and the log2 fold change [2] was 0.02. It also gave a log2 fold change (epoxomicin) of 0.035, a log2 fold change [3] of 0.014 and a log2 fold change [4] of -0.057. For the same target, the log2 fold change [5] was -0.007, the log2 fold change (rosiglitazone) was 0.049 and the log2 fold change [6] was -0.081. The log2 fold change [7] was 0.026.
GNS (UniProt P15586) was tested, and the log2 fold change [1] was -0.272 (active), the log2 fold change (volasertib) was -0.181 and the log2 fold change [2] was -0.045. For the same target, the log2 fold change (epoxomicin) was -0.012, the log2 fold change [3] was 0.018 and the log2 fold change [4] was -0.003. For the same target, the log2 fold change [5] was -0.007, the log2 fold change (rosiglitazone) was -0.005 and the log2 fold change [6] was -0.016. The log2 fold change [7] was -0.408 (active).
IFI30 (UniProt P13284) was tested, and the log2 fold change [1] was -0.443 (active), the log2 fold change (volasertib) was -0.436 (active) and the log2 fold change [2] was 0.038. It also gave a log2 fold change (epoxomicin) of -0.014, a log2 fold change [3] of -0.096 and a log2 fold change [4] of -0.098. It also gave a log2 fold change [5] of -0.021, a log2 fold change (rosiglitazone) of -0.061 and a log2 fold change [6] of -0.06. For the same target, the log2 fold change [7] was -0.448 (active).
In the case of IFRD1 (UniProt O00458), the log2 fold change [1] is reported as 0.107, the log2 fold change (volasertib) is reported as -0.015 and the log2 fold change [2] is reported as -0.14. It also gave a log2 fold change (epoxomicin) of 0.053, a log2 fold change [3] of 0.019 and a log2 fold change [4] of -0.016. The log2 fold change [5] was -0.143, the log2 fold change (rosiglitazone) was 0 and the log2 fold change [6] was -0.097. For the same target, the log2 fold change [7] was 0.297.
With HK2 (UniProt P52789) the log2 fold change [1] was -0.156, the log2 fold change (volasertib) was -0.813 (active) and the log2 fold change [2] was 0.086. For the same target, the log2 fold change (epoxomicin) was 0.049, the log2 fold change [3] was -0.127 and the log2 fold change [4] was 0.016. The log2 fold change [5] was -0.001, the log2 fold change (rosiglitazone) was 0.032 and the log2 fold change [6] was -0.028. For the same target, the log2 fold change [7] was -0.038.
GAGE12F (UniProt P0CL80) gave a log2 fold change [1] of 0.037, a log2 fold change (volasertib) of 0.069 and a log2 fold change [2] of -0.033. It also gave a log2 fold change (epoxomicin) of 0.034, a log2 fold change [3] of -0.039 and a log2 fold change [4] of -0.058. The log2 fold change [5] was -0.095, the log2 fold change (rosiglitazone) was 0.002 and the log2 fold change [6] was -0.049. The log2 fold change [7] was -0.234.
GBF1 (UniProt Q92538) was tested, and the log2 fold change [1] was -0.086, the log2 fold change (volasertib) was -0.474 (active) and the log2 fold change [2] was 0.059. The log2 fold change (epoxomicin) was -0.007, the log2 fold change [3] was -0.07 and the log2 fold change [4] was -0.013. It also gave a log2 fold change [5] of 0.069, a log2 fold change (rosiglitazone) of 0.081 and a log2 fold change [6] of 0.081. It also gave a log2 fold change [7] of -0.212.
GSK3A (UniProt P49840) showed a log2 fold change [1] of -0.067, a log2 fold change (volasertib) of 0.002 and a log2 fold change [2] of 0.002. It also gave a log2 fold change (epoxomicin) of 0, a log2 fold change [3] of 0.025 and a log2 fold change [4] of -0.101. For the same target, the log2 fold change [5] was -0.008, the log2 fold change (rosiglitazone) was 0.017 and the log2 fold change [6] was -0.066. It also gave a log2 fold change [7] of 0.033.
